Source: PubChem BioAssay
This is a sample that favours compounds with a hit; in the whole collection about 7.4% have one here.
Luc counter – Kinase-Glo luciferase inhibition (counter-screen) | AID 1379 | Kinase-Glo luciferase, ATP luminescence, 8 min | hit rate 0.28% among 200,000 | Q27757 | Potency, µM (titrated, usually from 38.3 µM), actives largely listed as inhibitors; note: nearly all actives have a fitted effect of over 60% in size
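Kinase-Glo luciferase light output from ATP and luciferin was measured with 10 uM ATP, within the enzyme's linear range. Buffer: 50 mM imidazole pH 7.2, 50 mM KCl, 7 mM MgCl2, 0.01% Tween 20, 0.05% BSA; luminescence read after 8 min at ambient temperature.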
Rab9 promoter act – activators of Rab9 promoter; Huh7 Rab9 promoter-luciferase reporter, luminescence, 24 h; Potency, µM (highest dose often 9.22 µM), hits mostly activators; hit rate 2.8% among 320,000; note: nearly all actives have a fitted effect of over 60% in size
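Huh7 cells stably carrying a Rab9 promoter-luciferase reporter, 1500 cells per well in OP-MEM I with 10% FBS, treated with compound 24 hours at 37C. Luciferase activity read by luminescence after 10 minutes with Amplite reagent.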
FLuc counter – counter-screen for miR-21 project: firefly luciferase inhibitors or activators; purified FLuc, Km substrates, luminescence inhibition; Potency, µM (doses to about 57.5 µM), hits mostly inhibitors; hit rate 6.9% among 360,000; note: nearly all actives have a fitted effect of over 55% in size
Target sequence (P08659 whole entry, looked up): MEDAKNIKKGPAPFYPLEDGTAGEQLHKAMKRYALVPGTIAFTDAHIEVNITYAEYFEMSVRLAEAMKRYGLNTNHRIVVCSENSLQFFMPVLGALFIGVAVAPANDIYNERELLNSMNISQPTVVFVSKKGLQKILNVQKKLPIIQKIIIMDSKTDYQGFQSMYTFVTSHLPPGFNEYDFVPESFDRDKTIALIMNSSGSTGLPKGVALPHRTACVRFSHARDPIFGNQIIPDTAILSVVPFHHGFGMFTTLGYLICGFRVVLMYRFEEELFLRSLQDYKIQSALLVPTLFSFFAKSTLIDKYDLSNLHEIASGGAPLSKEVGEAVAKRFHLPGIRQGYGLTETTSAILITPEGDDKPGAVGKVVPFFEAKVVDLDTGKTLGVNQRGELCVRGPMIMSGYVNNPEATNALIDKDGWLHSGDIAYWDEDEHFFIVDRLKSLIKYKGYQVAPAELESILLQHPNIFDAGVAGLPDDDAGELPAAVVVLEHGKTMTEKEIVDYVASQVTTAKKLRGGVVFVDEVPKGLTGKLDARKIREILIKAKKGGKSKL
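Purified P. pyralis luciferase (10nM final) with 10uM D-luciferin and 10uM ATP (Km levels) in 50mM Tris acetate pH 7.5, 10mM Mg acetate, 0.01% Tween-20, 0.05% BSA; qHTS 6-point titration, ~60 µM downward; luminescence read.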
NPC1 prom act – activates the NPC1 promoter. Potency, µM (titrated, usually from 9.22 µM), most hits filed as activators. hit rate 2.4% among 320,000. Huh7 NPC1 promoter luciferase reporter, 24 h; note: nearly all actives have a fitted effect of over 60% in size
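Huh7 reporter cells (NPC1 promoter driving luciferase) are dosed with compound for 24 h at 37 °C, 5% CO2; luciferase detection reagent is then added and luminescence measured after 10 min at ambient temperature.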
ELG1 genotox – genotoxicity induction in ELG1-luciferase HEK293T cells; HEK293T ELG1-luciferase reporter, luminescence, 16 h; Potency, µM (titrated, usually from 46 µM), usual class: activators; hit rate 1.3% among 330,000; AID 504466; note: nearly all actives have a fitted effect of over 60% in size
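Reporter readout depends on ELG1 protein level, which increases with genetic stress. After 16 hr compound exposure at 37 °C, luciferase activity was quantified using ONE-Glo.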
SMN2 splice enh – increases expression of the SMN2 splice variant | HEK293 SMN2-luciferase splicing reporter, luminescence, 30-36 h | Potency, µM (titrated, usually from 46.1 µM), hits mostly activators | AID 1458 | hit rate 2.8% among 210,000; note: nearly all actives have a fitted effect of over 55% in size
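HEK293 cells carry an SMN2 minigene-luciferase reporter in which exon 7 inclusion puts luciferase in frame. Cells were seeded at 2000 cells/well, attached for 10-12 hours, then exposed to compounds for 30-36 hours at 37C before ONE-Glo luminescence.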
A number is an active result; i = inactive; ? = inconclusive; nt = no result shown; [ ] = dose if it differs, or a comment. Calls come from the whole dose curve; as a rule, active = well fitted curve in the direction sought with a large enough effect; inconclusive = small, poorly fitted or top-dose-only effect, or another doubt; inactive = no such curve, though single readings can be large; an effect the other way counts as inactive or inconclusive.

SMILES	Luc counter	Rab9 promoter act	FLuc counter	NPC1 prom act	ELG1 genotox	SMN2 splice enh
Cc1c(O)ccc(C(=O)COc2ccccc2F)c1O	i	i	21µM	i	?	i
COc1ccccc1N1CCN(C(=O)CNC(=O)c2cn(-c3ccccc3OC)c(=O)c3ccccc23)CC1	i	i	6.75µM	i	i	i
COc1cccc(Nc2ncnc3ccccc23)c1	i	?	11µM	?	4.6µM	14µM
O=C(NC1=NCCS1)C1COc2ccccc2O1 (centres undefined)	7.9µM	?	0.24µM	0.025µM	?	nt
COc1ccc(Oc2ncc3nc(C)c(=O)n(-c4ccc(OC)cc4)c3n2)cc1	i	nt	nt	nt	nt	i
O=c1c2cccnc2n(Cc2ccccc2F)c(=O)n1Cc1ccccc1Cl	nt	nt	i	nt	nt	i
COc1ccc(C(=O)c2ccc(N3CCN(C(=O)c4ccc(F)cc4)CC3)c(F)c2)cc1Br	i	i	i	i	i	i
O=C(O)COc1ccc(/C=N/Nc2nc(Nc3ccccc3)nc(N3CCCCC3)n2)cc1	i	i	0.67µM	i	i	i
COc1cccc(/C=C/C(=O)c2ccc[nH]2)c1	i	3.2µM	2.1µM	3.2µM	3.7µM	?
CNC(=O)c1c(NC(=O)C2=COCCO2)sc2c1CCCC2	nt	i	17µM	i	i	nt
OC1(c2ccc(Cl)cc2)CCN(Cc2nc(-c3cnccn3)no2)CC1	nt	i	i	i	i	nt
CCCCCNc1nc(-c2ccccc2)cs1	i	2.8µM	1.9µM	4µM	7.3µM	i
Cc1cc(NS(=O)(=O)c2ccc(NC(=O)COc3c(C)cc(Br)cc3C)cc2)no1	nt	i	i	i	i	i
Cc1nc2ccc(-c3nc4ccc(N)cc4[nH]3)cc2[nH]1	i	?	4.78µM	?	i	nt
Cc1ccccc1CCN(C(=O)c1csnn1)C(C(=O)NC1CCCC1)c1ccco1 (centres undefined)	nt	i	i	i	i	nt
CC(C)Oc1ccc(CNC(=O)c2ccc(CS(=O)c3cccc(Cl)c3)o2)cc1 (centres undefined)	nt	nt	i	nt	nt	nt
CCOC(=O)c1cnc2c(-c3ccccc3OC)c(C)nn2c1C	i	i	?	i	i	i
Cc1ccc(-n2ncc3c(NCc4ccco4)ncnc32)cc1C	i	3.5µM	13µM	2.8µM	?	16µM
Cc1cc(NS(=O)(=O)c2ccc(NC(=O)c3ccccc3F)cc2)no1	nt	nt	nt	nt	i	nt
Nc1nc(Nc2ccccc2Br)nc(C(F)(F)F)n1	i	i	?	i	?	i
Cn1c(=O)c(C(=O)COC(=O)c2cc(-c3ccccc3)nc3ccccc23)c(N)n(Cc2ccccc2)c1=O	i	i	i	i	i	i
O=C(Nc1cccc(Cl)c1)N1CCN(Cc2ccccc2)CC1	i	?	15µM	?	21µM	10µM
CNS(=O)(=O)c1cn(CC(=O)N2CCN(c3ccccc3F)CC2)cc1S(=O)(=O)NC	nt	nt	i	nt	nt	nt
CCN(CC)S(=O)(=O)c1ccc2nc(NC(=O)c3cccnc3)sc2c1	nt	nt	19µM	nt	nt	nt
COCCNc1nc(C)nc2c1nc(-c1ccccc1)n2C1CCN(Cc2ccccc2)C1 (centres undefined)	i	nt	nt	nt	nt	i
SMILES	Luc counter	Rab9 promoter act	FLuc counter	NPC1 prom act	ELG1 genotox	SMN2 splice enh
COc1ccccc1-c1cc(C(=O)NCc2ccccc2)no1	i	i	24µM	i	i	i
Cc1cc(Cl)ccc1OCC(=O)OCC(=O)N(CC(C)C)c1c(N)n(Cc2ccccc2)c(=O)[nH]c1=O	nt	i	i	i	i	nt
CC(=O)Nc1ccc(NC(=O)CSc2nc3ccccc3o2)cc1	i	i	i	i	i	i
Cc1ccc2cc(NC(=O)c3ccccc3)ccc2n1	nt	0.4µM	1.9µM	0.56µM	1.8µM	nt
Cc1[nH]nc(-c2ccc(O)cc2O)c1-c1nc2ccccc2s1	i	i	i	i	i	i
Cc1ccc(N2CC(NC(=O)c3cc4ccccc4o3)CC2=O)cc1C (centres undefined)	nt	nt	i	nt	nt	nt
Cc1ccc(OCC(=O)OCc2cc(=O)n3ccsc3n2)cc1C	nt	nt	i	nt	nt	nt
CCN(Cc1nc2ccccc2c(=O)[nH]1)C(=O)c1cc2c(s1)CCCCC2	nt	i	?	i	i	nt
Nc1nc(O)c2ncn([C@H]3CC[C@@H](CO)O3)c2n1	i	nt	nt	nt	nt	i
C/C(=N\NC(=O)c1ccc(O)cc1)c1cccc(NC(=O)c2ccccc2C)c1	nt	?	2.69µM	i	i	nt
Cc1nc(N/N=C/c2ccccn2)sc1C	8.91µM	i	0.151µM	i	0.13µM	nt
COc1ccccc1C(=O)Nc1nc(N)n(-c2ccccc2)n1	i	i	12µM	i	i	i
CC(C)c1ccc(Nc2ncnc3c2c(-c2ccccc2)cn3-c2ccccc2)cc1	nt	nt	i	nt	nt	nt
CCOC(=O)Cc1ccc(NC(=O)N2CC(C)Oc3ccc(Cl)cc32)cc1 (centres undefined)	nt	nt	i	nt	nt	nt
CN1C(=O)N(c2ccccc2)C(Nc2nncs2)C1(C)C (centres undefined)	i	i	i	i	i	i
C/C(=C\C(=O)c1ccc(C)cc1)Nc1cccc(O)c1	i	0.63µM	0.85µM	2.8µM	?	?
CC(OC(=O)CCOc1ccccc1)C(=O)NC1CC1 (centres undefined)	nt	i	i	i	i	nt
CSc1cccc(NC(=O)c2cc(S(=O)(=O)N3CCc4ccccc43)cn2C)c1	nt	i	i	i	i	nt
Cc1ccc(-c2cc(-c3ccc4c(c3)NC(=O)CO4)nc3c2COc2ccc(C)cc2-3)cc1	nt	nt	?	nt	nt	i
Cc1cccnc1NC(=O)c1ccc2c(c1)OCCO2	nt	?	13.5µM	i	16.4µM	nt
NC(=O)CS(=O)C[C@H](N)C(=O)O (some centres undefined)	i[7.66 µM]	nt	nt	nt	nt	i[9.22 µM]
CCOC(=O)c1sc(NC(=O)c2ccc(Br)o2)cc1C	?	1.6µM	3.4µM	4µM	2.3µM	11µM
O=[N+]([O-])c1cc(/C=N/Nc2nc3ccccc3[nH]2)c(O)cc1O	i	i	24µM	i	?	i
Cc1ncc(CO)c(CO)c1O	i	i	i	i	i	i
CCN(CC1CCCO1)C(=O)CCc1nnc(CCc2ccc(OC)cc2)o1 (centres undefined)	nt	i	i	i	i	nt
SMILES	Luc counter	Rab9 promoter act	FLuc counter	NPC1 prom act	ELG1 genotox	SMN2 splice enh
CCOC(=O)c1nn(-c2ccc(Br)cc2)cc1C(=O)c1cccc2ccccc12	i	?	6.7µM	i	i	?
COc1cc(-c2nc(-c3ccc4c(c3)-c3ccccc3S4(=O)=O)c(-c3ccccc3)[nH]2)cc(OC)c1O	i	i	6.7µM	i	i	i
CCN(CC)C(=O)c1cc2sc3ccccc3c2s1	i	3.2µM	9.5µM	2.8µM	?	i
Cn1c(NCc2cccc(Cl)c2)nc2ccccc21	nt	nt	i	nt	nt	i
O=C(COc1coc(CN2CCN(c3ccccc3)CC2)cc1=O)NC1CCCCC1	nt	i	i	i	i	nt
Cc1ccc(C)c(Nc2nc3c(S(=O)(=O)c4ccc(Br)cc4)nnn3c3ccsc23)c1	nt	nt	i	nt	nt	nt
O=S1(=O)CCC(NC(=S)N2CCOCC2)C1 (centres undefined)	i	i	i	i	i	i
O=C(O)c1ccc(CSc2nnc(COc3ccc(Cl)cc3Cl)o2)cc1	i	i	19µM	i	?	i
C/C(=N\NC(=O)c1ccc(Br)cc1)c1cccc(NC(=O)c2cccnc2)c1	i	i	12µM	i	i	?
Cc1cc(C)c2cc3c(N)c(C(=O)N4CCOCC4)sc3nc2c1	i	?	11µM	?	i	nt
COc1ccc(C2CC(c3cccc(F)c3)=NN2c2ccc(S(N)(=O)=O)cc2)cc1 (centres undefined)	nt	nt	nt	nt	i	nt
Cc1nc2c3cnn(-c4ccc(C)c(C)c4)c3ncn2n1	i	2µM	6.7µM	2µM	?	11µM
